Wnt bcat act: Wnt/beta-catenin pathway activators, primary screen, cell-based, plate reader, single point; Wnt/beta-catenin reporter cell assay, activator; activation, % at 9.35 µM; actives 1.2% (n = 300,000); in the data active means activation above about 30%, passing the limit was not always enough; inconclusive means no clear call, values can overlap the other calls;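 further: 0% = neutral control wells and 100% = positive control wells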
C2C12 statin: suppressors of statin myotoxicity in C2C12 myotubes, primary screen, cell-based, single point, plate reader; C2C12 myotubes + simvastatin, ATP luminescence, 48 h; scaled: DMSO 0, geranylgeraniol control 100; rescue of ATP level, % at 7.49 µM; actives 0.78% (n = 330,000); AID 602340, 2012;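 active means mean ATP rescue above about 67%, or every replicate alone reaching that limit, limit read from the data, passing the limit was not always enough; inconclusive means no clear call, values can overlap the other calls; inactive means mean under the limit and some replicate under it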;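 further: myotubes were challenged with 10 µM simvastatin during compound exposure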
LMP1 NFkB inh: EBV LMP1-driven NF-kappaB luciferase reporter inhibitors, primary screen, cell-based, luminescence, single point; LMP1-induced NF-kappaB luciferase reporter cells; inhibition, % at 12.5 µM; actives 0.69% (n = 350,000); in the data active means inhibition above about 41%; inconclusive means no clear call, values can overlap the other calls;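 further: 0% = neutral control wells and 100% = reference inhibitor control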
TRPM1 prom inh: inhibitors of MITF-dependent TRPM1 promoter reporter, primary screen, cell-based, SK-MEL-5, single point, luciferase. inhibition, % at 12.5 µM. SK-MEL-5 TRPM1 promoter luciferase, 24 h. actives 0.83% (n = 330,000). AID 488899, 2010;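 active means mean inhibition across replicates of 60% or more, whatever share of single replicates reaches that level; inconclusive means some that reach 60%, reason not given; inactive means mean inhibition across replicates below 60%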
esBAF inh: Bmi1 luciferase reporter increase in mESCs, primary screen, esBAF inhibitor project, mouse ES cells, Bmi1 luciferase knock-in, single point; 24 h; 100% = twice the neutral-well signal; reporter increase, % at 12.5 µM; actives 2% (n = 350,000); in the data active means activation above about 40%; inconclusive means no clear call, values can overlap the other calls;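 further: 0% = median of the plate's neutral control wells and 100% = double that signal; a rise in the Bmi1 reporter signal indicates esBAF inhibition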
MITF TRPM1 HTS: activators of MITF-driven TRPM1 promoter reporter, primary screen, cell-based, SK-MEL-5, luciferase, single point; SK-MEL-5 TRPM1-promoter luciferase, 24 h; % of positive control, neutral wells = 0; activation, % at 12.5 µM; actives 0.75% (n = 300,000);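 active means mean activation of at least 80% with every replicate also reaching 80%; inconclusive means mean reaches 80% but some replicate falls short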;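 further: 0% = neutral control wells and 100% = parthenolide positive control wells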
* = called active by the depositor; ? = inconclusive; nt = not tested or not shown. The list is not random: actives were taken first. Their share in the collection is about 4%.

SMILES	Wnt bcat act	C2C12 statin	LMP1 NFkB inh	TRPM1 prom inh	esBAF inh	MITF TRPM1 HTS
O=C(CCc1ccccc1)Nc1ccc2ccccc2n1	55.8*	nt	-2.1	-95.0	nt	100.3*
CCOc1ncccc1C(=O)NCc1cccc(OC)c1	nt	3.8	2.2	-5.1	-1.6	7.2
COc1cccc(CNc2nc3cc(-c4ccc(C)cc4)sc3c(=O)n2C)c1OC	0.3	6.6	nt	nt	53.8*	nt
Cc1ccc2nc(-c3ccc(NC(=O)COCC(=O)O)cc3)sc2c1	38.2*	nt	-12.6	-40.2	nt	nt
O=C(O)CC(c1ccccc1)n1cccc1 (stereo unspecified)	-3.8	114.5*	-3.6	-0.9	-7.3	-0.9
CCOC(=O)C1=NN(C(=O)Cc2ccccc2)C(O)(c2ccc(Cl)cc2)C1 (stereo unspecified)	-2.4	139.2*	-6.4	-7.8	-1.1	5.9
CCCOc1ccc(-c2nnc(N)s2)cc1	36.0*	-2.4	-19.9	-66.1	?	59.9
COC(=O)c1c(NC(=O)c2nc3ccccc3s2)sc2c1CC(C)(C)NC2(C)C	5.2	-6.1	-43.4	77.3*	4.1	-77.3
CN(C)S(=O)(=O)c1ccc(C(=O)NCCOc2ccccc2)cc1	48.3*	nt	-25.3	-57.7	nt	62.5
CCOC(=O)/C(=C/C=C1\Sc2cc(C)c(C)cc2N1CC)C(C)=O	0.7	nt	2.3	11.0	nt	-6.9
Cc1cc(-n2c(C)cc(C(=O)CSc3ccccn3)c2C)no1	21.0	-2.3	-22.5	-100.1	75.9*	107.2*
O=C(COC(=O)c1n[nH]c2ccccc12)c1cccc(Br)c1	7.2	-0.8	3.8	-10.3	7.0	9.1
Cc1cnn(-c2cc(Oc3ccccc3)ncn2)c1	nt	2.9	2.9	-84.7	64.6*	?
COc1cc(C(=O)N2CCNCC2)cc(OC)c1OC	0.0	-2.1	-23.3	-1.7	-2.9	nt
COc1ccc(N2C3=C(CC4=C2CCCC4=O)C(=O)CCC3)cc1	-14.0	-17.9	0.5	-2.4	-5.0	0.2
Cc1ccc(-c2cn3c(=O)cc(C)[nH]c3n2)cc1	44.8*	-9.4	-2.3	-56.1	?	61.0
COc1ccc(NC(=O)Nc2ccc3c(c2)CC(=O)N([C@H](C)CO)C[C@@H](C)[C@H](CN(C)C)O3)cc1	nt	1.5	nt	nt	-1.8	nt
O=C1C(C2=NC(c3ccccn3)C3C(=O)N(c4ccc(OC(F)(F)F)cc4)C(=O)C23)=C(O)c2ccccc21 (stereo unspecified)	-8.3	nt	-14.3	75.0*	nt	nt
N/C(=N\OC(=O)COc1ccc2ccccc2c1Br)c1cccnc1	3.2	nt	nt	nt	nt	nt
CCOC(=O)c1ccc(NC(=S)N2CCSC2c2ccc(OC)cc2)cc1 (stereo unspecified)	nt	nt	66.9*	-2.5	nt	2.2
COc1ccc2oc(=N)c(C(=O)Nc3ccccc3)cc2c1	nt	-4.8	-26.6	-23.4	27.7	25.0
COc1cc(OC)cc(-c2cc3cc(F)ccc3cn2)c1	39.0*	-57.9	-16.9	-117.7	68.7*	121.1*
Cc1noc(C)c1S(=O)(=O)Nc1ccc2c(c1)C(=O)N([C@@H](C)CO)C[C@H](C)[C@H](CN(C)C(=O)c1ccncc1)OCCCC[C@H](C)O2	nt	nt	nt	nt	-2.1	nt
O=C(/C=C/c1ccc2c(c1)OCO2)c1ccc[nH]1	42.4*	nt	-15.5	-49.3	nt	53.2
CCOc1ccc(N(CC(=O)Nc2ccc(C)c(C)c2)S(C)(=O)=O)cc1	12.9	4.6	-22.3	-42.8	83.6*	38.6
SMILES	Wnt bcat act	C2C12 statin	LMP1 NFkB inh	TRPM1 prom inh	esBAF inh	MITF TRPM1 HTS
CCc1ccc(-c2nc(CSCC(=O)N3CCN(c4ncccn4)CC3)c(C)o2)cc1	-2.2	5.2	8.0	29.9	-43.2	-30.0
O=c1nc(N/N=C/c2c[nH]c3ccccc23)cn[nH]1	40.9*	nt	-5.6	-55.7	nt	57.4
CC(C)(O)C#Cc1ccc(C(=O)NC2CCCCC2)s1	7.0	nt	-32.5	-52.3	nt	47.9
CN(C)c1ccc(N=c2sc3ccccc3n2C)cc1	51.4*	9.4	-23.7	-50.5	81.9*	51.3
COc1ccc(-n2cc(C(=O)c3ccccc3O)cn2)cc1	-2.1	nt	49.9*	-8.6	nt	9.9
C[C@H]1CN([C@@H](C)CO)C(=O)CCCn2nncc2CO[C@H]1CN(C)Cc1ccncc1	nt	-13.3	nt	nt	0.2	nt
COCCNC(=O)c1ccc(C)c(S(=O)(=O)Nc2ccc(C)cc2)c1	-2.4	-9.9	-4.9	-8.6	-2.8	6.2
CCN(CC(=O)NCc1ccc(F)cc1)CC(=O)Nc1ccc(Br)cc1F	-7.3	6.7	1.0	3.6	-0.9	-2.7
Cc1nnc(SCc2ccc(C(=O)O)cc2)s1	-0.1	nt	7.7	5.9	nt	-3.7
O=C(NC(=S)NC1CCCC1)c1ccccc1	25.0	2.3	-39.4	-45.8	56.5*	54.6
COc1ccc(/C=N/Nc2cc(C)nc3ccc(Br)cc23)cc1	-2.8	-47.5	-25.6	98.6*	-43.1	-97.8
O=C1C2C(C(=O)N1/N=C/c1ccc([N+](=O)[O-])o1)C1C=CC2C12CC2 (stereo unspecified)	0.9	14.8	-24.2	22.3	-1.0	-23.3
C[C@@H]1CCCCO[C@@H](CN(C)C(=O)Nc2ccc(C(F)(F)F)cc2)[C@H](C)CN([C@@H](C)CO)C(=O)c2cc(NC(=O)c3ccccc3)ccc2O1	nt	75.5*	nt	nt	0.8	nt
S=C(NN=Cc1ccccn1)N(Cc1ccccn1)Cc1ccccn1	-23.4	2.9	8.2	74.4*	-26.8	-74.3
N/C(=N\OC(=O)CCC1CCCC1)c1ccccc1	4.1	nt	-12.3	-78.9	nt	79.6
Cc1ccc(OCCC(=O)OCC(=O)c2c(N)n(CC(C)C)c(=O)n(C)c2=O)cc1	0.3	-0.6	72.2*	2.7	-11.5	-3.1
CCCn1c(N)nc2ccccc21	-3.3	2.2	2.7	-9.3	-1.5	-2.1
CCOC(=O)[C@H]1[C@H]2COc3ccc(Cl)cc3[C@@H]2N2C(=O)[C@@H](C)NC(=O)[C@@]12C	-3.1	-28.3	-13.8	-1.9	-6.5	4.9
CC(C)CCOP(=O)(c1ccc(N(C)C)cc1)C(O)c1ccc(N(C)C)cc1 (stereo unspecified)	-1.5	4.3	8.0	12.3	-8.0	-13.0
N=c1n(CC(=O)O)c2ccccc2n1Cc1ccccc1Cl	-2.3	nt	-15.5	-2.9	-2.8	2.1
O=C1c2ccccc2C(=O)N1CCSc1nncs1	nt	5.1	9.8	-5.9	4.0	12.9
CC1=NN(c2ccccc2)C(=O)/C1=C/C=C/C=C/N(C)C	-1.7	nt	6.6	7.5	nt	-3.3
COc1ccc(OCc2cc(C(=O)NC(C)c3nc(C)cs3)no2)c(Cl)c1 (stereo unspecified)	0.8	5.4	2.2	nt	61.2*	nt

Screening results deposited in PubChem by Broad Institute.
